Assay [1] deals with Lysosomal acid glucosylceramidase (Homo sapiens) (UniProt P04062). Put plainly: Glucocerebrosidase-p2 (AID 348; in the data active = potency below about 10 µM; note: potency is the fitted concentration of half-maximal effect). The note with it: purified GBA, blue fluorogenic substrate, 40 min. The essentials: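 Compounds titrated from 0.6 nM upwards against 0.2 nM enzyme in pH 5.9 citric acid/KH2PO4, taurocholate, tween-20; blue fluorogenic substrate 80 uM, 40 min room temperature, stopped and read Ex 365/Em 440 for AC50.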
Lysosomal acid glucosylceramidase (Homo sapiens), sequence (P04062 whole entry, looked up): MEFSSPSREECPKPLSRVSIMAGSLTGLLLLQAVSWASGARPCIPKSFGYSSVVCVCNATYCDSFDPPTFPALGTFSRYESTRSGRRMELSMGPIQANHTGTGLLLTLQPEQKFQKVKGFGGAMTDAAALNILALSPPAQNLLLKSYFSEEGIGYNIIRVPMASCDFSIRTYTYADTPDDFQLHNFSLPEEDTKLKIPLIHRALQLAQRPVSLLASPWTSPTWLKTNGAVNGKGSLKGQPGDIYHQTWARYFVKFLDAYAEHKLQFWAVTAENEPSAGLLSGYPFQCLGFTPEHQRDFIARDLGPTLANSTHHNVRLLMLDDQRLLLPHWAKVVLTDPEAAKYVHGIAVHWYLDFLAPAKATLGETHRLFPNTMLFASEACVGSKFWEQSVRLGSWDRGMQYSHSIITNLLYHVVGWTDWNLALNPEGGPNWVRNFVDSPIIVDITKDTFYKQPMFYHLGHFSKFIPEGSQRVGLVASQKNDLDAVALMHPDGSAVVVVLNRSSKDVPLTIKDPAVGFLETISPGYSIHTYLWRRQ

Assay [2] can be described thus: AP1 Signaling Pathway (AID 357; active = well fitted curve in either direction with a large enough effect, not every such curve was filed as active;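 note: ME-180 reporter cells stimulated with EGF at its EC50 level; % is set by controls: 0 for no effect and ±100 for the full control effect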). The note with it: ME-180 AP-1-bla reporter, EGF-induced, beta-lactamase ratio, 5 h; at 7.69 µM (top of the series) unless noted. In a few lines:
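A ratiometric CCF4 readout (405 nm excitation; 460 and 530 nm emission) quantified AP-1-driven beta-lactamase in ME-180 cells after 5 h with compound and EC50 EGF; AC50 values were derived for activators and inhibitors.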

For assay [3], the target named is Cytochrome P450 1A2 (Homo sapiens) (UniProt P05177). Put plainly: p450-cyp1a2 (AID 410; calls by dose curve; note: potency is the fitted concentration of half-maximal effect). The note with it: recombinant CYP1A2, luciferin-ME demethylation, luminescence; series mostly up to 57 µM. The essentials: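 Human CYP1A2 (20nM) demethylated Luciferin-ME at its Km (100uM) in 100mM KPO4. After 10 min compound preincubation, NADPH regeneration ran the reaction 60 min at room temperature. Luciferin was read by luminescence, normalized to 57 uM furafylline.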
Cytochrome P450 1A2 (Homo sapiens), sequence (P05177 whole entry, looked up): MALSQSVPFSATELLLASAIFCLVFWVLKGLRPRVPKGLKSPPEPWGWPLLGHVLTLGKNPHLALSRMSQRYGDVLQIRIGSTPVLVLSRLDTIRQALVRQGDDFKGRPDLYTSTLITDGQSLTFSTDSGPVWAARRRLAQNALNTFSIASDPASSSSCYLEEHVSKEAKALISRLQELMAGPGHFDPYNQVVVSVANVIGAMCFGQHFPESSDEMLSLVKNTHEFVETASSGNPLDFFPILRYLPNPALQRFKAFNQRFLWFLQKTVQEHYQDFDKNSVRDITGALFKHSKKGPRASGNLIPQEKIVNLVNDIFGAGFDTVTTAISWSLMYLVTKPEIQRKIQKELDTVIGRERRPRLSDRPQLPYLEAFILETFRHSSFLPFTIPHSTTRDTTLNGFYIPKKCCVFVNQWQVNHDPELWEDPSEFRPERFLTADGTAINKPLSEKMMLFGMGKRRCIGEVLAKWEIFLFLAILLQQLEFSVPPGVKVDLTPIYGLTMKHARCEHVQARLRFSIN

Assay [4] is described as follows: NFAT Signaling Pathway (AID 444; active = well fitted curve in either direction with a large enough effect, not every such curve was filed as active;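 note: carbachol stimulus at about its EC50 of 1 µM final; % is set by controls: 0 for no effect and ±100 for the full control effect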). The following applies: Jurkat NFAT-bla M1, carbachol, beta-lactamase ratio, 5 h; at 7.69 µM (top of the series) unless noted. In a few lines:
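Read-out: CCF4 FRET ratio (460 nm/530 nm) after 1 h RT dye loading, used for %activity and AC50 from titration series. Cells: Jurkat NFAT-β-lactamase/M1 line, treated with compound plus 1 uM carbachol for 5 h, 37 °C.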

The nature of assay [5]: Stat Signaling Pathway (AID 446; active = well fitted curve in either direction with a large enough effect, not every such curve was filed as active;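 note: ME-180 cervical cancer cells given 40 pM IL-6 alongside compound; SIE-controlled beta-lactamase reporter measured as 460/530 nm FRET emission ratio; % is set by controls: 0 for no effect and ±100 for the full control effect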). The note with it: ME-180 SIE beta-lactamase reporter, IL-6 stimulated, 5 h; at 7.69 µM (top of the series) unless noted. The essentials:
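Reporter line: ME-180 cervical carcinoma, SIE-beta-lactamase. Treatment: compound with 40 pM IL-6, 5 hrs, 37 C, in low-serum OPTI-MEM with 10 mM HEPES pH 7.3. Detection: 460/530 nm fluorescence.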

For assay [6], the target named is Glucocorticoid receptor (Homo sapiens) (UniProt P04150). Put plainly: GR-GFP Redistribution (AID 450;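 active = compounds whose dose series gives a full or clear partial fitted curve of increased nuclear translocation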; note: potency is the fitted concentration of half-maximal effect). The following applies: U2OS GR-GFP nuclear translocation, laser cytometry, 2 h.
Glucocorticoid receptor (Homo sapiens), sequence (P04150 whole entry, looked up): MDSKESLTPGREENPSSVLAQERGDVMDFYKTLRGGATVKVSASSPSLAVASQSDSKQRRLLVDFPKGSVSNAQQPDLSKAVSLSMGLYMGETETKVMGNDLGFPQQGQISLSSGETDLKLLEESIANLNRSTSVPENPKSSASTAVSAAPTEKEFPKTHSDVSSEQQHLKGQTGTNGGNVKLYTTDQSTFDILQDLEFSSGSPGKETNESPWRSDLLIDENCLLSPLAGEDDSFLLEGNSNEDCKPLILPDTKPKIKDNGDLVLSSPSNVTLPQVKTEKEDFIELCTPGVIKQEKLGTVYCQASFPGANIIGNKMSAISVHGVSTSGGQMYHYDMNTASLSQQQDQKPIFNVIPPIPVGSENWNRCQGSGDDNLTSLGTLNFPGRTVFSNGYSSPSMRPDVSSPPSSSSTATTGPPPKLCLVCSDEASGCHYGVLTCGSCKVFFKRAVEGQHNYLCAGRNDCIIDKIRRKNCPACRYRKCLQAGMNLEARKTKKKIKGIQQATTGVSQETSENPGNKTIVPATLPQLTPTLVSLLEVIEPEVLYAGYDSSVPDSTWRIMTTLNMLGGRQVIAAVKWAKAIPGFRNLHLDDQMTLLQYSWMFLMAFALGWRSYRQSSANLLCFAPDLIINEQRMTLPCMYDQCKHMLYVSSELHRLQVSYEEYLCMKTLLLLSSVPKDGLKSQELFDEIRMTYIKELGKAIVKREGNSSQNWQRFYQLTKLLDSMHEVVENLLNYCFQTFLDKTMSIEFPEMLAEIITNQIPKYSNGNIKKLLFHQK
For assay [7] the target is unchanged. Description: GR-EFC Redistribution (AID 451; calls by dose curve; note: potency is the fitted concentration of half-maximal effect). The note with it: CHO-K1 GR-EFC translocation, beta-gal luminescence, 2 h. The essentials:
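Translocation of GR-ED fusion to nuclear EA restores b-gal, read by luminescence after 1 h room-temperature detection. Engineered CHO-K1 biosensor cells, 1,000/well, exposed 2 h at 37 C to titrations up to 46 uM final.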

For assay [8], the target named is Mitogen-activated protein kinase 10 (Mus musculus) (UniProt Q61831). Description: JNK3 AlphaScreen Assay (AID 530; active = well fitted curve in either direction with a large enough effect, not every such curve was filed as active;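 note: kinase came from lysate of stimulated human HepG2 cells; signal reports phosphorylation of biotinylated GST-cJun 1-79 at Ser73 with 10 µM ATP; % is set by controls: 0 for no effect and ±100 for the full control effect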). The note with it: JNK3 lysate, c-Jun phosphorylation; series mostly up to 57.1 µM. In a few lines: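 Room-temperature AlphaScreen kinase assay; pre-activated HepG2 lysate as JNK3 source, biotin-GST-cJun(1-79) substrate, 10 uM ATP, compound 15 min preincubation.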

The target of assay [9] is Cytochrome P450 3A4 (Homo sapiens) (UniProt P08684). Description: qHTS Assay for Activators of Cytochrome P450 3A4 (AID 885). Note: nearly all actives have a fitted effect of over 65% in size. The note with it: recombinant CYP3A4, Luciferin-PPXE luminescence, 60 min; series mostly up to 57.1 µM. In a few lines: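 Signal was normalized against complete inhibition by 57 uM ketoconazole. The reaction used 20nM CYP3A4 with 25uM Luciferin-PPXE, 10-min compound preincubation and a 60-min NADPH-supported step at RT.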
Cytochrome P450 3A4 (Homo sapiens), sequence (P08684 whole entry, looked up): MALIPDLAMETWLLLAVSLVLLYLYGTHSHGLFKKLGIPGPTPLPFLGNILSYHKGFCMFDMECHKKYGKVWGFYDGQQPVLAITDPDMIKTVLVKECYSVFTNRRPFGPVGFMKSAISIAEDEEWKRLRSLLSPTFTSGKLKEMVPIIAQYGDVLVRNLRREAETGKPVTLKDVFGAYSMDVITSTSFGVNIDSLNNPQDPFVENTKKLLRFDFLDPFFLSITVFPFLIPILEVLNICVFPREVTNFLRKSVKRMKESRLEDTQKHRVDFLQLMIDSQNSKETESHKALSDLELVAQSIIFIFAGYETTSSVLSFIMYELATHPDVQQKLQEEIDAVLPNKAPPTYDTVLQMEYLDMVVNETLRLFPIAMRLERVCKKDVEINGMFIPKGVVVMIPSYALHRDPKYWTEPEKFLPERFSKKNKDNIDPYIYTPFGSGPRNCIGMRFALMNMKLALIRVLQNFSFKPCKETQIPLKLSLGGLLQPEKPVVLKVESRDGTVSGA

Assay [10] addresses Dual specificity protein kinase CLK4 (Homo sapiens) (UniProt Q9HAZ1). Description: qHTS Assay for Inhibitors of CDC-like Kinase 4 (Kinase-Glo Assay) (AID 1770). Note: nearly all actives have a fitted effect of over 65% in size. Note: potency is the fitted concentration of half-maximal effect. The note with it: recombinant Clk4, Kinase-Glo ATP depletion luminescence; series mostly up to 66.7 µM. The essentials:
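Substrate mix (RS peptide 100 uM, ATP 1 uM) dispensed, compound pinned in, then Clk4 added to 25 nM final. Incubated 4.5 h at RT; Kinase-Glo reagent added, luminescence read after 5 min.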

The target is the same in assay [11]. Put plainly: qHTS Assay for Inhibitors of CDC-like Kinase 4 (ADP-FP Assay) (AID 1795).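 Note: recombinant human CLK4 phosphorylating RS repeat peptide at 1 µM ATP; % is set by controls: 0 for no effect and ±100 for the full control effect; nearly all actives have a fitted effect of over 60% in size.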 The following applies: Transcreener ADP fluorescence polarization; series mostly up to 50 µM. In a few lines: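 Clk4 6.25 nM; RS peptide 100 uM; ATP 1 uM; 25 mM Tris pH 7.5, 10 mM MgCl2; 1 h reaction. ADP detected via antibody/orange tracer FP displacement; TG003 positive control.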

The target of assay [12] is Ubiquitin carboxyl-terminal hydrolase 1 (Homo sapiens) (UniProt O94782). Description: Inhibitors of USP1/UAF1: Pilot qHTS (AID 504865).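 Note: rhodamine fluorescence freed from ubiquitin-rhodamine substrate followed over time; top concentration of the series differs between compounds; % is set by controls: 0 for no effect and ±100 for the full control effect; nearly all actives have a fitted effect of over 35% in size.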 The following applies: purified USP1/UAF1, Ub-rhodamine cleavage fluorescence; series mostly up to 54.9 µM. The essentials:
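In 50mM HEPES pH 7.8 containing 0.5mM EDTA, 1mM TCEP, 0.1 mg/ml BSA and 0.01% Tween-20, 1nM USP1/UAF1 is exposed to compound for 15 min, then Ub-Rho (150nM final) is added and fluorescence is read over time.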

Assay [13] is described as follows: Primary qHTS for small molecule stabilizers of the endoplasmic reticulum resident proteome: Secreted ER Calcium Modulated Protein (SERCaMP) assay (AID 1508630). Note: % is set by controls: 0 for no effect and ±100 for the full control effect. The note with it: SH-SY5Y GLuc-SERCaMP (Gaussia luciferase released on ER calcium loss) secretion, thapsigargin, luminescence; series mostly up to 38.4 µM. The essentials: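 GLuc-SERCaMP-expressing SH-SY5Y cells, pretreated 16 h with compound, are challenged with thapsigargin to empty ER calcium stores; after 4 h, coelenterazine is added directly to the medium and luminescence is imaged.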

Assay [14] concerns the target 3',5'-cyclic-AMP phosphodiesterase 4B (Homo sapiens) (UniProt Q07343). Put plainly: qHTS Assay for Inhibitors of PDE-IV (AID 607; active = well fitted activation curve with a large enough effect in the main read-out, with a control signal flat, not every such curve was filed as active; note: % of control where 0% means no effect). The note with it: HEK293 ACTOne CNG channel cells, membrane potential fluorescence; series mostly up to 22.9 µM. The essentials: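 Cell-based read-out of cAMP via a modified cyclic nucleotide-gated channel and membrane potential dye (535/590 nm) in HEK293 cells expressing PDE4 endogenously. Compounds tested up to 22.9 uM final; 100 uM RO 20-1724 reference.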

The target of assay [15] is Dual specificity protein kinase CLK4 (Homo sapiens) (UniProt Q9HAZ1). Description: qHTS Assay for Inhibitors of CDC-like Kinase 4 (ADP-Glo Assay) (AID 1771). Note: nearly all actives have a fitted effect of over 70% in size. Note: potency is the fitted concentration of half-maximal effect. The following applies: recombinant CLK4, ADP-Glo luminescence; series mostly up to 80 µM. The essentials:
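Clk4 (25 nM) was incubated 1 hr at room temperature with 100 uM RS repeat peptide and 1 uM ATP in buffer with 2 mM MgCl2, 0.5 mM EGTA, 2.5 mM DTT. ADP formed was quantified by ADP-Glo luminescence.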

The target in assay [16] is Cytochrome P450 3A4 (Homo sapiens) (UniProt P08684). Put plainly: qHTS Assay for Inhibitors and Substrates of Cytochrome P450 3A4 (AID 884). Note: potency is the fitted concentration of half-maximal effect; nearly all actives have a fitted effect of over 50% in size. The following applies: recombinant CYP3A4, Luciferin-PPXE luminescence; series mostly up to 57.1 µM. The essentials: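 20 nM human CYP3A4 with 25 uM Luciferin-PPXE (at KM) in 200 mM KPO4, preincubated 10 min with compound; NADPH regeneration started a 60 min RT reaction. Luciferin detected by luminescence, normalized to 57 uM ketoconazole as full inhibition.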

Assay [17] is described as follows: qHTS Assay for Identification of Small Molecule Agonists for Hypoxia Response Element Signaling Pathway (AID 914; active = well fitted activation curve with a large enough effect in the signal ratio, with a control signal flat, not every such curve was filed as active; the % refers to the signal ratio; note: % of control where 0% means no effect). The note with it: ME-180 (cervical carcinoma) HRE-bla reporter, beta-lactamase ratio, CoCl2, 17 h; activation: stronger effect = higher value. The essentials: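 Reporter activity (beta-lactamase, CCF4 460nm/530nm ratio) in HRE-bla ME-180 cells is recorded after 17 h compound exposure with EC50 CoCl2 at 37 degrees Celsius. AC50 values come from titration data.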

SMILES strings stand for the structures. Values without a mark were called inactive. Inconclusive results are not listed. The source made the active and inactive calls. Unless noted, calls come from the whole dose curve; as a rule, active = well fitted curve in the direction sought with a large enough effect; inconclusive = small, poorly fitted or top-dose-only effect, or another doubt; inactive = no such curve, though single readings can be large; an effect the other way counts as inactive or inconclusive.

Dual specificity protein kinase CLK4 (Homo sapiens), sequence (Q9HAZ1 whole entry, looked up): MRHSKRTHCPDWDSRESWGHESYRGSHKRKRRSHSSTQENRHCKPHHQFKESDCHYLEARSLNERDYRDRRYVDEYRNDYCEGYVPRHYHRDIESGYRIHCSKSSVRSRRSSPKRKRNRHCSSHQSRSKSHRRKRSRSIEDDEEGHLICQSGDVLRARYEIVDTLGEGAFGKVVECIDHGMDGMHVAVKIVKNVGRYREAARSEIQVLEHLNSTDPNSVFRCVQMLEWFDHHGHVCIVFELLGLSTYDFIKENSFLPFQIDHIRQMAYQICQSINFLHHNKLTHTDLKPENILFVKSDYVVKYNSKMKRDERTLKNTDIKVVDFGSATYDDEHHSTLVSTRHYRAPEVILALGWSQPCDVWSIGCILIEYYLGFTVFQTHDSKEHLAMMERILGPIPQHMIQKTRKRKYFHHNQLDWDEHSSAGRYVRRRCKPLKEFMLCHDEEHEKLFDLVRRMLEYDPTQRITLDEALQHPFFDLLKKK
Ubiquitin carboxyl-terminal hydrolase 1 (Homo sapiens), sequence (O94782 whole entry, looked up): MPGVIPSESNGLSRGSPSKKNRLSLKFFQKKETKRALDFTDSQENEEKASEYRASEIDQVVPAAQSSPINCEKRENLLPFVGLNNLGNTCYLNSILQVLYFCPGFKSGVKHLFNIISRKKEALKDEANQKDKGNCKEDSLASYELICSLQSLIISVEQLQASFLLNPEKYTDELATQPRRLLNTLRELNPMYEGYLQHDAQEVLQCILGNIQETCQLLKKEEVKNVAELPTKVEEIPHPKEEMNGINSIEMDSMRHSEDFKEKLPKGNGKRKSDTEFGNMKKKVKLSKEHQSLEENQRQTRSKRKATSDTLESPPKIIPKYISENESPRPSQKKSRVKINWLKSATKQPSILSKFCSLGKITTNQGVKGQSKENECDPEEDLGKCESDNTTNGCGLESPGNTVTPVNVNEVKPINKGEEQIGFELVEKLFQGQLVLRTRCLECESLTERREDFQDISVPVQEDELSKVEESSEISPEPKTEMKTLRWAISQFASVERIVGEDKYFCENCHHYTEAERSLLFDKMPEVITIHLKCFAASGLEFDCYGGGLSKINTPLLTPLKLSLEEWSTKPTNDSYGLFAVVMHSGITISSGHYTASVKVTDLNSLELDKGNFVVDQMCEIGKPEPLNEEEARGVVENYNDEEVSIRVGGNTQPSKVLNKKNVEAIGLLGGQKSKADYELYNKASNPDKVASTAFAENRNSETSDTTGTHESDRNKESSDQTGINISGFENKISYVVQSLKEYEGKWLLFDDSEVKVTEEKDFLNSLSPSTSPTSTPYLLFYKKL
3',5'-cyclic-AMP phosphodiesterase 4B (Homo sapiens), sequence (Q07343 whole entry, looked up): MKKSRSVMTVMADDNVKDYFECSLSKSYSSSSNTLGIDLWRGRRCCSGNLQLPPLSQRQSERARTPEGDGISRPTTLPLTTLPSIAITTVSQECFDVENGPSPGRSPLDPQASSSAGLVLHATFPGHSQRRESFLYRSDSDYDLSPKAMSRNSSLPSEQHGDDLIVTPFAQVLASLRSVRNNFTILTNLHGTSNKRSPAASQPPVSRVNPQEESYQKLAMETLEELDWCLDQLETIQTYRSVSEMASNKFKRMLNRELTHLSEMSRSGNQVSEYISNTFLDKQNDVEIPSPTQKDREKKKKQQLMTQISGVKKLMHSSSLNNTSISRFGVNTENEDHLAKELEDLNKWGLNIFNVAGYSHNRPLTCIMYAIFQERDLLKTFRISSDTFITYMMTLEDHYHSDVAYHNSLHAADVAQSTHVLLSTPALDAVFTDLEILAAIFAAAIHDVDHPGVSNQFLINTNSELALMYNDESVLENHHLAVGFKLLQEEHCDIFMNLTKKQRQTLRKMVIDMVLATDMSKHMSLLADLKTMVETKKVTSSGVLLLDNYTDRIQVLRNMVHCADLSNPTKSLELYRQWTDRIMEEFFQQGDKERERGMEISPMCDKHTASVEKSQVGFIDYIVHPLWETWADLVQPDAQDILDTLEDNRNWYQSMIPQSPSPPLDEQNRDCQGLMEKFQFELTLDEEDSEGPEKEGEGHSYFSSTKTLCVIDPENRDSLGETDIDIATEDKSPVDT

For the compound `c1ccc(CNc2nc(-c3ccc4c(c3)OCO4)nc3ccccc23)cc1`, the Potency in assay [1] is more than 11.4 µM; in [3], 0.501 µM (active); in assay [6], more than 46 µM; in [7], more than 46 µM. Also, the activity change, negative = inhibition in [2] is -7.19%; in assay [4] it was -23.9%. In assay [5], the activity, negative = inhibition is -13%. Moreover, the Potency entry in assay [8], in [9], in assay [10], in [11] and in assay [12] was “inactive” throughout. In addition, in [13], the result was inactive.
Regarding `CCNc1ncc2nc(-c3ccc(Cl)cc3)c(=O)n(-c3ccc(OC)cc3)c2n1`, the Potency in assay [1] was more than 11.4 µM; in [6] it was more than 9.22 µM; in assay [7] it was more than 46 µM. Also, the Potency result in assay [14], in [10], in assay [15] and in [12] was “inactive” in each case. Further, the result in [13] was inactive.
For the compound `FC(F)(F)c1ccccc1-c1cc(NCc2cccnc2)ncn1`, the Potency in [1] is more than 11.4 µM; in [3], 3.98 µM (active); in assay [6] it was more than 46 µM; in assay [7], more than 46 µM. Besides, the values for the activity change, negative = inhibition in [2] and in assay [4] were -2.3% and 4.08%, respectively. In addition, in assay [5], the activity, negative = inhibition was -3%. The Potency entry in [8], in [14], in assay [9], in assay [10], in assay [11] and in assay [12] was “inactive” each time. The outcome in [13] was inactive.
`COc1ccc2[nH]cc(CCNc3ccnc(-c4ccc(C(=O)N(C)C)cc4)n3)c2c1`: the Potency in [1] is more than 11.4 µM; in [3], 12.6 µM (active); in assay [6], more than 46 µM; in assay [7], more than 46 µM; in [16], 3.16 µM (active). Also, the activity change, negative = inhibition is -14.6% in assay [2] and -3.74% in assay [4]. The activity, negative = inhibition in [5] is -20.4%. Besides, the Potency entry in assay [8], in assay [14], in [9], in assay [10], in assay [11] and in assay [12] was “inactive” each time. For the same compound, in [13], the result was inactive.
Regarding `CNc1ncnc2ccc(-c3ccccc3C#N)cc12`, the figures for the activity change, negative = inhibition in assay [2] and in [4] were 21.4% and 23.3%, respectively. The Potency in [3] was 1 µM (active); in [7] it was more than 46 µM; in assay [10], 6.31 µM (active); in assay [15], 7.08 µM (active). For the same compound, the activity, negative = inhibition in assay [5] was -1.74%. Moreover, the Potency entry in [8], in [14], in [9] and in assay [12] was “inactive” each time. Besides, the outcome in [13] was inactive.
As to `COc1ccc(CNc2ccnc(-c3ccoc3)n2)c(OC)c1`, the Potency is more than 11.4 µM in [1], more than 46 µM in assay [6] and more than 46 µM in assay [7]. Moreover, in [4], the activity change, negative = inhibition is 8.22%. For the same compound, the activity, negative = inhibition in [5] is 10.4%. Also, the Potency entry in assay [8], in assay [10], in [15] and in assay [12] was “inactive” in each case. Moreover, in assay [17], the activation is 16.3%. Besides, the outcome in [13] was inactive.
For the compound `N#CCCn1c(=O)c(-c2ccc(Cl)cc2)nc2cnc(N3CCNCC3)nc21`, the Potency in [1] was more than 11.4 µM; in assay [6], more than 9.22 µM; in [7], more than 46 µM. The Potency result in [8], in assay [14], in assay [9], in assay [10], in assay [15] and in assay [12] was “inactive” in each case. Further, the result in [13] was inactive.

(Values after PubChem BioAssay (NCATS).)
